Measured values reported in PubChem BioAssay AID2315 (National Center for Advancing Translational Sciences (NCATS), 2010).
Among all 290,000 compounds or so, about 27,000 (9.3%) were called active. No stated cut-off is given here; in the data, active means inhibition mostly above about 28% (no sharp cut-off); inactive means mostly below about 43%. The entries come from a sample that favours actives as a whole.

Assay: A qHTS for Small Molecule Inhibitors of Shiga Toxin; further: 0% is about no effect
Conditions: Vero cells, Shiga toxin protein synthesis inhibition reporter; at 38.7 µM, stronger effect = higher value

Row | Structure (SMILES) | inhibition
1 | O=C(O)CCC(=O)Nc1ccc(OCC2CCCO2)cc1 (configuration not stated) | 4.1% (inactive)
2 | COc1ccc(N2CCN(C(=O)c3cccs3)CC2)cc1 | 41.6% (inactive)
3 | Cc1oc2c(F)c(F)c(F)c(F)c2c1S(=O)(=O)Nc1cccc(C(F)(F)F)c1 | -4.67% (inactive)
4 | COCCCn1c(SCC(=O)NC2CCCC2)nnc1-c1ccccc1 | -6.72% (inactive)
5 | COc1cccc(-n2cc3c(c2-c2ccccc2)c(=O)n(C)c(=O)n3C)c1 | 104% (active)
6 | COc1cccc(/C(C)=N/Nc2ncc(Cl)cc2Cl)c1 | 38.2% (active)
7 | COc1ccc(C2C3=C(CCCC3=O)N(CC(=O)O)C3=C2C(=O)CCC3)cc1 | 14.1% (inactive)
8 | Cc1ccc(CNC(=O)C(=O)c2cn(CC(=O)N3CCCC3)c3ccccc23)cc1 | 35.1% (active)
9 | CCOC(=O)c1cn(CC(=O)Nc2ccc(C(C)C)cc2)nn1 | -16.4% (inactive)
10 | COc1ccc(N2CCN(S(=O)(=O)c3ccc4c(c3)N(C(C)=O)CCO4)CC2)cc1 | -9.48% (inactive)
11 | Cc1ccnc(NC(=O)c2ccc(NC(=O)c3ccco3)cc2)c1 | 64.6% (active)
12 | CC(=O)c1ccc(S(=O)(=O)N(C)CCCC(=O)N(C)Cc2ccccc2F)cc1 | -5.36% (inactive)
13 | COc1cccc(OC)c1C(=O)Nc1c(C(=O)N2CCN(c3ccccn3)CC2)oc2ccccc12 | 3.52% (inactive)
14 | O=C(c1ccc(C(F)(F)F)cc1)C1CCCN(C(=O)c2csnn2)C1 (configuration not stated) | -1.35% (inactive)
15 | CCSc1nc(O)c(C(c2cccc(OC)c2)c2c(O)nc(SCC)[nH]c2=O)c(=O)[nH]1 | 19.1% (inactive)
16 | COc1ccc(C(=O)OCC(=O)NCCCc2ccccc2)cc1OC | -3.51% (inactive)
17 | COc1cccc(Oc2ccc(N)cc2)c1 | 33.2% (active)
18 | O=C(Cc1csc(Nc2nc(=S)[nH]c3ccccc23)n1)NCCCN1CCN(c2cccc(Cl)c2)CC1 | 15.7% (inactive)
19 | CCCC(=O)N=c1sc2cccc(F)c2n1C | -7.62% (inactive)
20 | CCOc1ccc(NC(=O)C2CCN(C(=O)N3CCOc4ccccc43)CC2)cc1 | 7.11% (inactive)
21 | CC(C)CN(CC(C)C)C(=O)CN1c2cccc3cccc(c23)S1(=O)=O | 2.89% (inactive)

Row | Structure (SMILES) | inhibition
22 | COc1ccc(CC(=O)Nc2cc(S(=O)(=O)N3CCCCC3)ccc2N2CCN(C)CC2)cc1 | 2.85% (inactive)
23 | O=C(Oc1ccc2c(c1)CCC2)N1CCOCC1 | 97.3% (active)
24 | N#Cc1c(Cl)nc(-c2cccnc2)nc1-c1ccccc1 | -3.23% (inactive)
25 | C=CCn1c(CNC(=O)c2ccco2)nnc1SCC(=O)c1ccc(OC)cc1 | -12.2% (inactive)
26 | CCCCC(=O)N/N=C(\C)CC(=O)Nc1cc(Cl)ccc1OC | 2.31% (inactive)
27 | Cc1ccc(/C=C2\CCn3c2nc2cc(C(=O)O)ccc2c3=O)c(C)c1 | -4.26% (inactive)
28 | CN1CCN(CCNC(=O)Nc2ccccc2[N+](=O)[O-])CC1 | 24.3% (inactive)
29 | Cc1ccc(OCC(=O)NC(C)c2ccccc2)cc1C (configuration not stated) | -6.99% (inactive)
30 | Brc1ccccc1C1Nc2cccc3cccc(c23)N1 | -2.7% (inactive)
31 | O=S(=O)(N/N=C\c1cccn1-c1ccccc1)c1ccc2ccccc2c1 | -11.6% (inactive)
32 | CCCc1nnc(NC(=O)c2cc(OC)cc(OC)c2)s1 | 34.6% (inactive)
33 | O=c1[nH]c(CSc2ccccc2)nc2c1oc1ccccc12 | 12.7% (inactive)
34 | COc1ccccc1NC(=O)/C=C/C(=O)O | -5.02% (inactive)
35 | Cc1cc(CNC(=O)C2CCC(=O)N(CCc3ccc(Cl)cc3)C2)no1 (configuration not stated) | -7.54% (inactive)
36 | O=C(O)c1cc(S(=O)(=O)N(Cc2ccccc2)c2ccccc2)ccc1Cl | -7.94% (inactive)
37 | COc1ccc(Nc2ncnc3ccc(Br)cc23)c(OC)c1 | 57.7% (active)
38 | Cc1ccc(CNC(=O)C2CCCN2S(=O)(=O)c2ccc3c(c2)C(C)(C)C(=O)N3C)cc1 (configuration not stated) | -2.07% (inactive)
39 | CCOC(=O)c1[nH]c2ccc(OC)cc2c1NC(=O)CCN1CCN(Cc2ccccc2)CC1 | -3.91% (inactive)
40 | COCn1c(C(O)c2ccccc2)cc2ccccc21 (configuration not stated) | -6.57% (inactive)
41 | Cc1ccc(C(=O)Nc2ccc(NC(=O)c3cccs3)cc2)c(C)c1 | 2.76% (inactive)
42 | CC(Cc1cccs1)N(Cc1ccc(Cl)cc1)C(=O)c1ccncc1 (configuration not stated) | -3.64% (inactive)

Row | Structure (SMILES) | inhibition
43 | O=C(Cc1ccc(Cl)cc1)NC(=S)Nc1ccccc1O | -14.5% (inactive)
44 | Cc1ccc(NC(=O)Nc2cccc(C(F)(F)F)c2)nc1 | 52.4% (inactive)
45 | O=C(NCc1cccnc1)c1ccccc1NC(=O)c1c(F)cccc1F | -17.6% (inactive)
46 | CCOc1ccc2c(c1)C(c1ccc(C)cc1)=NNC(c1ccc(C)cc1)=N2 | 85.1% (active)
47 | COc1ccc(-c2nc3n(c(=O)c2C#N)CCS3)c(OC)c1 | -7.88% (inactive)
48 | CC(=O)Nc1ccc(S(=O)(=O)N2CCC(NC(=O)c3ccccc3)CC2)cc1 | 37.8% (inactive)
49 | Cc1ccnc(N2CCCC(C(=O)NC3CC3)C2)n1 (configuration not stated) | -10.6% (inactive)
50 | CN1CCN(c2ccc(NC(=O)c3ccc4c(c3)OCCO4)cc2Cl)CC1 | 77.9% (active)
51 | Cc1ccc2c(c1)N(CC(=O)N1CCCC(C)C1)C(=O)CO2 (configuration not stated) | 2.65% (inactive)
52 | Cc1nc(SCC(=O)NC2CCCC2)[nH]c(=O)c1C | -3% (inactive)
53 | CCOc1ccc(C(=O)NC(=S)Nc2ccc(NC(=O)C(C)C)cc2)cc1[N+](=O)[O-] | -4.8% (inactive)
54 | Cc1nc2ccc(S(=O)(=O)N(C)CC(=O)NC(C)c3ccccc3)cc2s1 (configuration not stated) | -9.9% (inactive)
55 | O=C(Cn1cc(C(=O)c2cccs2)c2ccccc21)NCc1cccs1 | 16.3% (active)
56 | COc1cccc(OCCOc2cccc(/C=N/n3cnnc3)c2)c1 | 41.7% (active)
57 | CCOc1ccc(OCc2cccc(C(=O)N(CC)CC)c2)cc1 | 160% (active)
58 | CSc1ccc(/C=N/NC(=O)c2cccc(Cl)c2)cc1 | 4.92% (active)
59 | CC(C)=N/N=C1/NC(=O)C(Cc2ccccc2)S1 (configuration not stated) | -7.41% (inactive)
60 | CCOC(=O)c1c(-c2ccccc2)csc1NC(=S)NC(=O)c1ccccc1 | -2.96% (inactive)
61 | CC1CCN(C(=O)Cn2nnnc2CN2CCOCC2)CC1 | 15.5% (inactive)
62 | Cc1ccc(NS(=O)(=O)c2ccc(-c3ccc(=O)[nH]n3)o2)c(C)c1 | -12.5% (inactive)
